Measurements from PubChem BioAssay (NCI).
The panel holds about 83,000 compounds, 20% with a hit somewhere; the sample as a whole holds those more often.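 Cells were grown in 96-well plates and exposed to the test compound at a single concentration for 48 hours; results are reported as percent growth, with values below 10 considered active.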 Unmarked numbers belong to inactive results. The source made the active and inactive calls.

What was measured:
Test in all cases: NCI-60 one-dose screen, 48 h (100 = growth as untreated, 0 = no growth, -100 = all killed)
Conditions in all cases: 10 µM unless noted
T-47D breast = system: T-47D breast
BT-549 breast = system: BT-549 breast
MDA-MB-435 melanoma = system: MDA-MB-435 melanoma
SW-620 colon = system: SW-620 colon
MCF7 breast = system: MCF7 breast
HCT-116 colon = system: HCT-116 colon
HCC-2998 colon = system: HCC-2998 colon
KM12 colon = system: KM12 colon

Compound	growth (T-47D breast)	growth (BT-549 breast)	growth (MDA-MB-435 melanoma)	growth (SW-620 colon)	growth (MCF7 breast)	growth (HCT-116 colon)	growth (HCC-2998 colon)	growth (KM12 colon)
COc1ccc(-c2cnc3ccccc3n2)cc1	96.7%	95.1%	94.4%	96.6%	105%	99.2%	95.4%	92.7%
O=C1COCCN1c1ccc(NCc2cn(C(=O)c3ccc(Cl)cc3)c3ccccc23)cc1	-12.7% (active)	41.9%	92.6%	40.4%	10.1%	7.09% (active)	91%	97.1%
COc1ccc2nc(NC(=O)c3cccnc3Nc3ccc(S(N)(=O)=O)cc3)sc2c1	84.6%	84.7%	91.5%	109%	110%	93.5%	114%	97.8%
O=C(CCCCCCSc1nc(-c2ccccc2)cc(-c2ccccc2)n1)NO	-11.1% (active)	30.9%	17.3%	8.47% (active)	16.1%	11.6%	63.4%	50.7%
COc1ccc(-c2cc(-c3cc(OC)c(OC)c(OC)c3)nc(N3CCOCC3)c2C#N)cc1	46.7%	128%	74.5%	67.3%	74.4%	72.1%	35%	71.9%
O=c1c2cccc(Cl)c2sc2c(NCCCNCCO)nc3ccccc3c12	42.7%	80.1%	-87.1% (active)	-97.6% (active)	15.3%	-58.9% (active)	-88% (active)	-62.1% (active)
Cc1ccc(C(=O)NN2C(=O)CSC2c2ccc(Cl)cc2)cn1 (stereo unspecified)	84%	192%	91.1%	97%	105%	96%	96.5%	97.9%
CCOC(=O)Nc1ccc(C(=O)/C=C/c2ccccc2)cc1	84.3%	95.1%	44.6%	73.9%	0.358% (active)	6.33% (active)	34.4%	8.51% (active)
CCc1ccccc1-n1c(N)c(C#N)c(-c2ccc(Cl)cc2)c(C#N)c1=O	101%	173%	119%	102%	103%	103%	107%	95.8%
C=C(C)C1CCC2(C)OC2C1 (stereo unspecified)	117%	99.3%	98.2%	110%	105%	109%	114%	115%
COc1ccc(C(=S)N2CCN(c3cccc(C)c3)CC2)cc1OC	76%	59.1%	2.58% (active)	36.5%	43.4%	37%	62.5%	43.2%
Oc1ccc(CCl)c2cccnc12	30.3%	66.7%	84.8%	41.5%	5.57% (active)	15.4%	91.3%	82%
Cn1cc(-c2cc3ncnc(Nc4ccc(CC(=O)Nc5cc(C(C)(C)C)nn5C)cc4)c3s2)cn1	12.1%	45.7%	58.4%	63%	54.8%	39.2%	80.8%	16.7%
COc1ccc(CN2c3ccccc3Sc3ccccc32)c(F)c1	11.9%	56.5%	-51% (active)	10.3%	22.6%	15.7%	61.6%	25.8%
CSc1nc2ccc(C)cc2cc1/C=N/O	71%	73.2%	91.5%	85.6%	86.3%	81.1%	96.6%	93.7%
NC1CCN(c2nc(Nc3cccc(C(F)(F)F)c3)c3c(=O)[nH]ccc3n2)CC1	-73.2% (active)	-91.8% (active)	-74.2% (active)	-76.8% (active)	-85.8% (active)	-99.5% (active)	-85.8% (active)	-67.1% (active)

Compound	growth (T-47D breast)	growth (BT-549 breast)	growth (MDA-MB-435 melanoma)	growth (SW-620 colon)	growth (MCF7 breast)	growth (HCT-116 colon)	growth (HCC-2998 colon)	growth (KM12 colon)
N#C/C(=C\c1ccc(F)cc1)n1nc2cccc(F)c2n1	33%	60.8%	-55.4% (active)	18.9%	14.1%	20.8%	93.8%	16.4%
Cn1cc(-c2cc3ncnc(Nc4ccc(CC(=O)Nc5cc(C(C)(C)C)on5)cc4)c3s2)cn1	30.7%	52.5%	40.7%	38.8%	41.5%	21.8%	99.1%	19.1%
Cc1oc2nc[nH]c(=O)c2c1C(=O)/C=C/c1ccc(Br)cc1	4.69% (active)	2.55% (active)	19.8%	3.84% (active)	9.43% (active)	-11.6% (active)	-33.9% (active)	-5.18% (active)
Cc1nn(-c2ccccc2)c(-n2ccnc2)c1/C=N/Nc1nc(-c2ccc(F)cc2)cs1	31.1%	75.3%	85.2%	88.4%	72.3%	67.8%	104%	90.4%
COc1cc(OCc2cccc(-c3ccc(C(O)c4nccs4)cc3)c2C)cc(OC)c1CNCCNC(C)=O (stereo unspecified)	90.8%	102%	98.5%	97.8%	89.9%	94%	124%	101%
CN1CCN(c2ccc(-c3cc4c(Nc5ccc(F)c(Cl)c5)ncnn4c3)cc2)CC1	63.4%	98.5%	76.4%	25.2%	45.3%	15.7%	53.8%	13.8%
CC(=O)N1CCN(c2ccc(OCC3CO[C@](Cn4ccnc4)(c4ccc(Cl)cc4Cl)O3)cc2)CC1 (stereo partly specified)	51.1%	54.7%	94%	104%	86.4%	68.4%	85.5%	87%
N#Cc1c(Nc2cccc(Cl)c2)sc(C(=O)c2cc3cc(Cl)ccc3o2)c1N	73.7%	113%	86.3%	18.2%	70.2%	72.4%	105%	34.5%
CSc1ccc2c(c1)c(CCN)c(C)n2Cc1ccc(Cl)c(Cl)c1	-73.7% (active)	-79.6% (active)	-91.4% (active)	-63.8% (active)	-68.9% (active)	-92.3% (active)	-88.4% (active)	-90.2% (active)
CN1CCN(Cc2ccc(NC(=O)c3ccc(C(C)(C)C)c(C#Cc4cnc5cccnn45)c3)cc2C(F)(F)F)CC1	26.6%	88.5%	-88.5% (active)	-61.9% (active)	-74.3% (active)	-70.8% (active)	-81.6% (active)	-80.8% (active)
Clc1ccc2c(c1)N(CCCN1CCCC1)c1ccccc1S2	57.8%	66.5%	-35.9% (active)	26.2%	6.29% (active)	26.5%	32%	44.6%
CCOC(=O)CCN(C(=O)Nc1ccccc1)C1CCCCC1	104%	118%	106%	102%	98.4%	102%	74.8%	108%
CNCCCNc1nc2ccccc2c2c(=O)c3cc(F)ccc3sc12	22.4%	86.7%	-85.3% (active)	-71.4% (active)	-44.8% (active)	-67% (active)	-88.3% (active)	-44.4% (active)
CN(C)CC#Cc1ccc2ncc(C#N)c(Nc3ccc(F)c(Cl)c3)c2c1	44%	51.1%	65.3%	57.3%	79.4%	40.7%	60.3%	79.7%
COc1ccc(OC)c(/C=C2\Oc3cc(OCCN4CCC(Cc5ccccc5)CC4)ccc3C2=O)c1	63.1%	89.8%	87.3%	74.5%	77.3%	73%	19.7%	92.9%
NS(=O)(=O)c1ccc(-n2nc(-c3ccc(Cl)cc3)c3ccccc3c2=O)cc1	76.8%	157%	112%	105%	88.6%	88.2%	107%	97.1%
